Holding throughout (test): DAPPL (digital affinity profiling via proximity ligation, sequencing); 10 mM Tris-HCl pH 7.5, 50 mM NaCl, 1 mM DTT, 4% glycerol, room temperature, 30 min; GST-TFs on glutathione beads, 16-mer random dsDNA library, 0.1% formaldehyde crosslink after washing; high values mean tight binding
Holding throughout (settings): protein: recombinant; tags: N-terminal GST; dsDNA, one strand shown

One test concerns the target T1, FLI1 (Homo sapiens, UniProt Q01543 1-452).
T1 sequence: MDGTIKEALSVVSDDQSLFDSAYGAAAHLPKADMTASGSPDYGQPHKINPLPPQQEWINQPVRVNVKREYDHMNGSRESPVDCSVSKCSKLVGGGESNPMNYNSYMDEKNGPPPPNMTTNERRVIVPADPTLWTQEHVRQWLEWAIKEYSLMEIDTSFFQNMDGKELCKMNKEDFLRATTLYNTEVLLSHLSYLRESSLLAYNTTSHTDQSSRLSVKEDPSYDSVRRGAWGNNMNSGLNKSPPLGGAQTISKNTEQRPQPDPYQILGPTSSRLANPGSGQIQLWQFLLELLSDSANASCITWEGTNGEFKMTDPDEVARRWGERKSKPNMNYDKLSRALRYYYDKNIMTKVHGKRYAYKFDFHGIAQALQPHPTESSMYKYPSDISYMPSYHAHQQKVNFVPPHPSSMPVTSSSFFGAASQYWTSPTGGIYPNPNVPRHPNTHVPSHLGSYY
Summed up: (§1)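 Each value of binding signal is a hexamer's read frequency for a factor divided by the same hexamer's frequency in the tag-only sample. Barcoded, bead-captured GST fusions of human transcription factors made in yeast were pooled with that sample and incubated with 200 nmole of a random double-stranded 16-mer DNA library in Tris/NaCl/DTT/glycerol buffer at room temperature for 30 min. Washing, 0.1% formaldehyde crosslinking, proximity ligation, PCR and Illumina NextSeq500 sequencing followed.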

In another test the target is T2, ELK1 (Homo sapiens, UniProt P19419 1-428).
T2 sequence: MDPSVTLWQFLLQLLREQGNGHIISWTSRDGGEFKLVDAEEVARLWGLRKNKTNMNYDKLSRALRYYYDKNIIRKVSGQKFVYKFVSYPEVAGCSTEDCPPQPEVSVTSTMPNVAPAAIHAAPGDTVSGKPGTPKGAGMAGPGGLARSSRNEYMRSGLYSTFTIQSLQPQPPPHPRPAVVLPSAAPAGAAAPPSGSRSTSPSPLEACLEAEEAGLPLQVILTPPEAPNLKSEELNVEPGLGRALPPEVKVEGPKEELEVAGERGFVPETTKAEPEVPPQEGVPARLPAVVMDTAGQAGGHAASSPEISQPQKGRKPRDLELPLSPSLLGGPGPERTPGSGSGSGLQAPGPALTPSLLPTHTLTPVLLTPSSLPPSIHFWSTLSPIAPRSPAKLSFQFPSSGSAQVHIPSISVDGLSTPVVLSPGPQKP
Summed up:
as §1

Another test concerns the target T3, GABPA (Homo sapiens, UniProt Q06546 1-454).
T3 sequence: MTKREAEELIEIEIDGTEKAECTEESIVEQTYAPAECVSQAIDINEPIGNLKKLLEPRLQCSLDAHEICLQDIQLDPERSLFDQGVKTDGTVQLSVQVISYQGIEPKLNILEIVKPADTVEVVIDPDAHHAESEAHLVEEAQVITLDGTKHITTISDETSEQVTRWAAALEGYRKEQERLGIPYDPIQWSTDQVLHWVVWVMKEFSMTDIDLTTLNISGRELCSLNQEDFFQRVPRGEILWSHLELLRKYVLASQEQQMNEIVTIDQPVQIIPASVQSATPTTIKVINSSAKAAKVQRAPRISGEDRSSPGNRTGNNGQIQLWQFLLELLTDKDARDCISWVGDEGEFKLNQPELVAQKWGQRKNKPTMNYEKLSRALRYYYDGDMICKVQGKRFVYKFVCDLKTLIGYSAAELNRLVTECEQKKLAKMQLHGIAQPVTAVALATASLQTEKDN
In outline: as §1

In another test the target is T4, ERG (Homo sapiens, UniProt P11308 1-479).
T4 sequence: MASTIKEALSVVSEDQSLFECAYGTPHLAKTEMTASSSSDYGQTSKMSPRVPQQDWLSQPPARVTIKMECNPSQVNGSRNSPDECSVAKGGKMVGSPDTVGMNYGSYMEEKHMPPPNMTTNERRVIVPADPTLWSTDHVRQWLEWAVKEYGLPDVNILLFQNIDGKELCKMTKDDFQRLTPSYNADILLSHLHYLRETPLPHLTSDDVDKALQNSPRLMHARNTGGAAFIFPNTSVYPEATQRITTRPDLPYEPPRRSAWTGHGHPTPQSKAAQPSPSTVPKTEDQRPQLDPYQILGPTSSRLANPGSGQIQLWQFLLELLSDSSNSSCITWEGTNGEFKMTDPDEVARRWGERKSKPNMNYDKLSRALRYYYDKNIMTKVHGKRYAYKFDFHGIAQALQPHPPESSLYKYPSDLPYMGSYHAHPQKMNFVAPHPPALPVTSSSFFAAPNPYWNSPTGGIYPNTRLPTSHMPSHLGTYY
Summed up:
as §1

For another test, the target named is ELF1 (Homo sapiens, UniProt P32519 1-619). In outline: as §1
ELF1, sequence (P32519 whole entry): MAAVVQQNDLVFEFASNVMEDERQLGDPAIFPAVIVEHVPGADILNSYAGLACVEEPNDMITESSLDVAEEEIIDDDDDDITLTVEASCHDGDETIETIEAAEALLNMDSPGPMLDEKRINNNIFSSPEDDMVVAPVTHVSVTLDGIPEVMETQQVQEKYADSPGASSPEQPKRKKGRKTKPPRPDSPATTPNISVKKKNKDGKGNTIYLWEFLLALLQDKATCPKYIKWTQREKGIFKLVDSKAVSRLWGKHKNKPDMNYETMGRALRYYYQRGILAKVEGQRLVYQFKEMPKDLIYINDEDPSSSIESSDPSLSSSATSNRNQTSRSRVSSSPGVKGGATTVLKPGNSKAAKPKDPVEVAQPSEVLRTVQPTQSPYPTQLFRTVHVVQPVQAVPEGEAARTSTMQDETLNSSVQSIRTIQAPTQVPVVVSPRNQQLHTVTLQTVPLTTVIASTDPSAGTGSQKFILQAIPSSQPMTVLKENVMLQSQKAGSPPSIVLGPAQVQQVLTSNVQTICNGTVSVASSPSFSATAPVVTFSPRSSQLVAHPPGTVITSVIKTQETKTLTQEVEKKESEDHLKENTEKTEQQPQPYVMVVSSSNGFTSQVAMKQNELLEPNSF
The target of another test is T5, EHF (Homo sapiens, UniProt Q9NZC4 1-300).
T5 sequence: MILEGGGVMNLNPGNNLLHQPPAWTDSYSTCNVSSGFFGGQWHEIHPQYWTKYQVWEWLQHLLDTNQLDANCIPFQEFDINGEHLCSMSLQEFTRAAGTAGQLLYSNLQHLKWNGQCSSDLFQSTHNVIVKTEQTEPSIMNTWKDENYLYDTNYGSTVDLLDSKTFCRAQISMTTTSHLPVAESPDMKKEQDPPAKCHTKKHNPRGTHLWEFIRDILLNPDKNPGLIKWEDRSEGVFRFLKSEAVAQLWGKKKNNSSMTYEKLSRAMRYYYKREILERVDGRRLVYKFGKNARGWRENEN
Summed up: as §1

Another test deals with SPI1 (Homo sapiens, UniProt P17947 1-270). In outline: as §1
In another test the target is SPIB (Homo sapiens, UniProt Q01892 1-262). In outline: as §1
SPIB, sequence (Q01892 whole entry): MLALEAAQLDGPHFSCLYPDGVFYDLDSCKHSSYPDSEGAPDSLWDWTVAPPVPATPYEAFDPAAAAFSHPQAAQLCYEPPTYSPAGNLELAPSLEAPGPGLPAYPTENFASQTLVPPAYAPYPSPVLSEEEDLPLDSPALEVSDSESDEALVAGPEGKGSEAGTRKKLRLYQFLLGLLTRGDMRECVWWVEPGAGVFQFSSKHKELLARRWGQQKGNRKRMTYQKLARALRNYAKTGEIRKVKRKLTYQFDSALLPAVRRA
The next test deals with T6, ELK3 (Homo sapiens, UniProt P41970 1-407).
T6 sequence: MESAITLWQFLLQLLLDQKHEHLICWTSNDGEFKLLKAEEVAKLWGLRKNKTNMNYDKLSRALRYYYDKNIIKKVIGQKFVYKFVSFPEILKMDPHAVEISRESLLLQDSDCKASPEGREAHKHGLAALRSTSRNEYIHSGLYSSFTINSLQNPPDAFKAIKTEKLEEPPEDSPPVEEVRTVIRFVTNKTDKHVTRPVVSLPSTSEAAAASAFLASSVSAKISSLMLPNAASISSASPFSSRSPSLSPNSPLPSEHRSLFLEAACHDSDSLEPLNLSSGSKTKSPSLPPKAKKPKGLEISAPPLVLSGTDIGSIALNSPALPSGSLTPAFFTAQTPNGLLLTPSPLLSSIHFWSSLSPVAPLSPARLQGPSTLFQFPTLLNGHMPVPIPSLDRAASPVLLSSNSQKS
In outline:
as §1

Another test deals with T7, FEV (Homo sapiens, UniProt Q99581 1-238).
T7 sequence: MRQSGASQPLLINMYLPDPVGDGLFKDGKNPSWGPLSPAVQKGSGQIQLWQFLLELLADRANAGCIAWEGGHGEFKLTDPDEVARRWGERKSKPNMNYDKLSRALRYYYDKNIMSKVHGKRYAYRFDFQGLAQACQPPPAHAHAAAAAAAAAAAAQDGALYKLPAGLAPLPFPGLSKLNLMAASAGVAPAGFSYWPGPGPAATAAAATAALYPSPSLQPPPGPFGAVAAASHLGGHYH
In outline:
as §1

As for TGGCCA, the binding signal is 1.1 fold enrichment (6-mer frequency, TF over GST control) with FLI1; 1.09 fold enrichment (6-mer frequency, TF over GST control) in the test with ELK1; 1.16 fold enrichment (6-mer frequency, TF over GST control) with GABPA; 1.05 fold enrichment (6-mer frequency, TF over GST control) with ERG; 1.14 fold enrichment (6-mer frequency, TF over GST control) with ELF1; 1.05 fold enrichment (6-mer frequency, TF over GST control) in the test with EHF. Besides, the binding signal with SPI1 is 1.05 fold enrichment (6-mer frequency, TF over GST control); in the test with SPIB, 1.13 fold enrichment (6-mer frequency, TF over GST control); in the test with ELK3 it was 1.1 fold enrichment (6-mer frequency, TF over GST control); with FEV it was 1.13 fold enrichment (6-mer frequency, TF over GST control).
